Reference: PubChem BioAssay (NCATS)
Results filed as inconclusive are left out. Activity calls are given as the source filed them. Unless noted, the call rests on the fitted dose curve; in most records, active means well fitted curve in either direction with a large enough effect (not every such curve was filed as active); inconclusive means small, poorly fitted or top-dose-only effect, or another doubt; inactive means flat fitted curve, though single readings scatter. Residues, ends and D or L forms follow the SMILES beside them.

Tests used:
[1] = target: Lysosomal acid glucosylceramidase (Homo sapiens) (UniProt P04062); assay: Glucocerebrosidase-p2 (AID 348; in the data active means potency below about 10 µM; further: potency means the concentration at half of the fitted maximal effect); conditions: purified GBA, blue fluorogenic substrate, 40 min
In short: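 Compounds titrated from 0.6 nM upwards against 0.2 nM enzyme in pH 5.9 citric acid/KH2PO4, taurocholate, tween-20; blue fluorogenic substrate 80 uM, 40 min room temperature, stopped and read Ex 365/Em 440 for AC50.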

[2] = AP1 Signaling Pathway (AID 357); conditions: ME-180 AP-1-bla reporter, EGF-induced, beta-lactamase ratio, 5 h; at 7.69 µM (top of the series) unless noted;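 further: ME-180 reporter cells stimulated with EGF at its EC50 level; on the % scale 0 is the no-effect control and ±100 the full control effect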
In short: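 Modulation of EGF-driven AP-1 transcription was assessed with a beta-lactamase reporter in ME-180 cells. Compound and EC50 EGF were co-incubated 5 hours at 37 °C before 2.5-hour CCF4 loading at room temperature and dual-emission reading.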

[3] = NFAT Signaling Pathway (AID 444); conditions: Jurkat NFAT-bla M1, carbachol, beta-lactamase ratio, 5 h; at 7.69 µM (top of the series) unless noted;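 further: carbachol stimulus at about its EC50 of 1 µM final; on the % scale 0 is the no-effect control and ±100 the full control effect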
In short: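 Read-out: CCF4 FRET ratio (460 nm/530 nm) after 1 h RT dye loading, used for %activity and AC50 from titration series. Cells: Jurkat NFAT-β-lactamase/M1 line, treated with compound plus 1 uM carbachol for 5 h, 37 °C.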

[4] = Stat Signaling Pathway (AID 446); conditions: ME-180 SIE beta-lactamase reporter, IL-6 stimulated, 5 h; at 7.69 µM (top of the series) unless noted;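 further: ME-180 cervical cancer cells given 40 pM IL-6 alongside compound; SIE-controlled beta-lactamase reporter measured as 460/530 nm FRET emission ratio; on the % scale 0 is the no-effect control and ±100 the full control effect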
In short: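 ME-180 SIE-bla cells; overnight plating; cpd + IL-6 40 pM, 5 h, 37 C; LiveBLAzer 2.5 h RT; 460/530 nm emission ratio. Normalized to 300 pM IL-6 and 125 nM JAK inhibitor controls.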

[5] = target: Glucocorticoid receptor (Homo sapiens) (UniProt P04150); assay: GR-GFP Redistribution (AID 450;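 active means compounds whose dose series gives a full or clear partial fitted curve of increased nuclear translocation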; further: potency means the concentration at half of the fitted maximal effect); conditions: U2OS GR-GFP nuclear translocation, laser cytometry, 2 h
[6] = target: Glucocorticoid receptor (Homo sapiens) (UniProt P04150); assay: GR-EFC Redistribution (AID 451; calls by dose curve; further: potency means the concentration at half of the fitted maximal effect); conditions: CHO-K1 GR-EFC translocation, beta-gal luminescence, 2 h
In short: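 Translocation of GR-ED fusion to nuclear EA restores b-gal, read by luminescence after 1 h room-temperature detection. Engineered CHO-K1 biosensor cells, 1,000/well, exposed 2 h at 37 C to titrations up to 46 uM final.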

[7] = target: Mitogen-activated protein kinase 10 (Mus musculus) (UniProt Q61831); assay: JNK3 AlphaScreen Assay (AID 530); conditions: JNK3 lysate, c-Jun phosphorylation; series mostly up to 11.4 µM;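 further: kinase came from lysate of stimulated human HepG2 cells; signal reports phosphorylation of biotinylated GST-cJun 1-79 at Ser73 with 10 µM ATP; on the % scale 0 is the no-effect control and ±100 the full control effect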
In short: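 Room-temperature AlphaScreen kinase assay; pre-activated HepG2 lysate as JNK3 source, biotin-GST-cJun(1-79) substrate, 10 uM ATP, compound 15 min preincubation.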

[8] = target: 3',5'-cyclic-AMP phosphodiesterase 4B (Homo sapiens) (UniProt Q07343); assay: qHTS Assay for Inhibitors of PDE-IV (AID 607; active means well fitted activation curve with a large enough effect in the main read-out, with a control signal flat, not every such curve was filed as active; further: % of control where 0% means no effect); conditions: HEK293 ACTOne CNG channel cells, membrane potential fluorescence; series mostly up to 22.9 µM
In short: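 ACTOne HEK293 cells carry a modified cAMP-gated CNG channel and express endogenous PDE4; plated 1000 cells/well, compounds up to 22.9 uM final. Membrane-potential dye fluorescence (ex 535/em 590) was read; parental cells received 10 uM forskolin + 100 uM RO 20-1724.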

Sequence of Glucocorticoid receptor (Homo sapiens) (P04150 whole entry, looked up, the tested form may be a part): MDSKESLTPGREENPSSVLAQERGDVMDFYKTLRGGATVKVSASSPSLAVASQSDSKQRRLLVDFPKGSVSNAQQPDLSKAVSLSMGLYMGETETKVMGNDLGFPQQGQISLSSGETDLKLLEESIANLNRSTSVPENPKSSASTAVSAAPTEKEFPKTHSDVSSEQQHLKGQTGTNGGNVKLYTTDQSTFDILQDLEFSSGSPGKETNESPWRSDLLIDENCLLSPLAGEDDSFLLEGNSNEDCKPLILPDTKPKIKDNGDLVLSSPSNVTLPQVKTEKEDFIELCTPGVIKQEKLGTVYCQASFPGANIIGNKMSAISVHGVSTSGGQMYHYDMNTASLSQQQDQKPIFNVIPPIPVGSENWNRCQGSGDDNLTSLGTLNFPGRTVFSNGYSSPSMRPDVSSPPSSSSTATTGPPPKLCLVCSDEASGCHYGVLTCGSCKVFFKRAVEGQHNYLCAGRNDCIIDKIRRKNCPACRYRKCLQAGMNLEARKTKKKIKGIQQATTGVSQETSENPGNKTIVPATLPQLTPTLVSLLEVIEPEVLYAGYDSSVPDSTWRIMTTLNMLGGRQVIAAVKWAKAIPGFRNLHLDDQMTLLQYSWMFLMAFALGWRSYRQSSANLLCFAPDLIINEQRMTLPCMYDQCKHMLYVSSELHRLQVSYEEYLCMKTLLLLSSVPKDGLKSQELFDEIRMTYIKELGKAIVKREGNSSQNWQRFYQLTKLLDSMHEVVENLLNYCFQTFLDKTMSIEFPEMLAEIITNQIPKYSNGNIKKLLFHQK
Sequence of Lysosomal acid glucosylceramidase (Homo sapiens) (P04062 whole entry, looked up): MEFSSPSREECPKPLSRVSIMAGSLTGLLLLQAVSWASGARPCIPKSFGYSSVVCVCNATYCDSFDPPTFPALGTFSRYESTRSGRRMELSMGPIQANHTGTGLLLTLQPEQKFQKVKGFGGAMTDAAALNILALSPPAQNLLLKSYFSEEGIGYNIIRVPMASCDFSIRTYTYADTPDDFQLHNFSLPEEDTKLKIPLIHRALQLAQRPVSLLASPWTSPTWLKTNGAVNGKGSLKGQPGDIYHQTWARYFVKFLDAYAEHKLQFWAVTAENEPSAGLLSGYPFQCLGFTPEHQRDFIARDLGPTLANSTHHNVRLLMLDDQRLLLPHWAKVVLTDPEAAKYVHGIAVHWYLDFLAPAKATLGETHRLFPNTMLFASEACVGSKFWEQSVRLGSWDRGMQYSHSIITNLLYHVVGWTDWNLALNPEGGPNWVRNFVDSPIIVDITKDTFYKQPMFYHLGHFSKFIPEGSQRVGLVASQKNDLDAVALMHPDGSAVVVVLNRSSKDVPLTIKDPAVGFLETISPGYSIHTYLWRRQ
Sequence of 3',5'-cyclic-AMP phosphodiesterase 4B (Homo sapiens) (Q07343 whole entry, looked up): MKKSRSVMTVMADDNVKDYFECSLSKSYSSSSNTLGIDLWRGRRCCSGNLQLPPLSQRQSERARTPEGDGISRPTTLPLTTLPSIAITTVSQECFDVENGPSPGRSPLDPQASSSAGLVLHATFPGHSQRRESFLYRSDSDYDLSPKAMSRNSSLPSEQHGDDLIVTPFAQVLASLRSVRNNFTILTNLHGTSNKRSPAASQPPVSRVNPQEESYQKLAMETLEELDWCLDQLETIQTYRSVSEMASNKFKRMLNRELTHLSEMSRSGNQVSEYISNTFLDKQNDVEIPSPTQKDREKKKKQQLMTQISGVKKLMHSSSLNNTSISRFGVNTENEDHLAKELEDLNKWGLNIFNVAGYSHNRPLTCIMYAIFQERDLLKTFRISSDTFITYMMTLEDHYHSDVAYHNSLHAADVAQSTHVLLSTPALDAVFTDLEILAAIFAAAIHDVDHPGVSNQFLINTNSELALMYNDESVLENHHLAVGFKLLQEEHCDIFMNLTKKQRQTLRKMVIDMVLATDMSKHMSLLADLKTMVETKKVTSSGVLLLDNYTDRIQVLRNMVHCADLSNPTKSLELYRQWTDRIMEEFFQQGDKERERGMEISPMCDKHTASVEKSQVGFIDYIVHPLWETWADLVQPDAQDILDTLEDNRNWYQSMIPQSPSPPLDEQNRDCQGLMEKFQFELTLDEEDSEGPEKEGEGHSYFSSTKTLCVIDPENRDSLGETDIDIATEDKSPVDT

c1ccc(CO[C@H]2NCCN2Cc2ccccc2)cc1
inactive: Potency [1] > 11.4 µM | activity change, negative = inhibition [2] 11% | activity change, negative = inhibition [3] 9.93% | activity, negative = inhibition [4] 12.8% | Potency [5] > 46 µM | Potency [6] > 9.22 µM | Potency [7] | Potency [8]

CN(CCC(=O)O)S(=O)(=O)c1ccccc1
inactive: Potency [1] > 11.4 µM | activity change, negative = inhibition [2] -0.615% | activity change, negative = inhibition [3] 15.6% | activity, negative = inhibition [4] 11.1% | Potency [5] > 46 µM | Potency [6] > 9.22 µM | Potency [7] | Potency [8]

O=C(O)c1cccc(S(=O)(=O)NCCO)c1
inactive: Potency [1] > 11.4 µM | activity change, negative = inhibition [2] 5.38% | activity change, negative = inhibition [3] 3.24% | activity, negative = inhibition [4] -2.13% | Potency [5] > 46 µM | Potency [6] > 9.22 µM | Potency [7] | Potency [8]

O=C1c2ccccc2[C@@H]([C@@H]2c3ccccc3C(=O)c3cc(Br)ccc32)c2ccc(Br)cc21
inactive: Potency [1] > 11.4 µM | activity change, negative = inhibition [2] -5.16% | activity change, negative = inhibition [3] -5.27% | activity, negative = inhibition [4] 8.23% | Potency [5] > 46 µM | Potency [6] > 9.22 µM | Potency [7] | Potency [8]

O=S(=O)(c1cccc(C(F)(F)F)c1)N1c2ccccc2-n2cccc2[C@H]1c1cccnc1
inactive: Potency [1] > 11.4 µM | activity change, negative = inhibition [2] -23.2% | activity change, negative = inhibition [3] -6.39% | activity, negative = inhibition [4] -6.23% | Potency [5] > 46 µM | Potency [6] > 9.22 µM | Potency [7] | Potency [8]

C[C@@H](NC(=O)C1(N)CCCC1)C(=O)O (HELM PEPTIDE1{[NC1(C(=O)[*:2])CCCC1].[dA]}$$$$V2.0)
inactive: Potency [1] > 11.4 µM | activity change, negative = inhibition [2] 5.64% | activity change, negative = inhibition [3] 15.7% | activity, negative = inhibition [4] 6.26% | Potency [5] > 46 µM | Potency [6] > 9.22 µM | Potency [7] | Potency [8]

NC(=O)C/C=C\CC(N)=O
inactive: Potency [1] > 11.4 µM | activity change, negative = inhibition [2] 1.15% | activity change, negative = inhibition [3] 10.3% | activity, negative = inhibition [4] -3.27% | Potency [5] > 46 µM | Potency [6] > 9.22 µM | Potency [7] | Potency [8]

NNC(=O)[C@@H](O)[C@H](O)C(=O)NN
inactive: Potency [1] > 11.4 µM | activity change, negative = inhibition [2] -1.69% | activity change, negative = inhibition [3] 10.2% | activity, negative = inhibition [4] -2.25% | Potency [5] > 46 µM | Potency [6] > 9.22 µM | Potency [7] | Potency [8]

Cc1nc2ccccc2nc1N1CCCC1
inactive: Potency [1] > 11.4 µM | activity change, negative = inhibition [2] 2.88% | activity change, negative = inhibition [3] 0.00129% | activity, negative = inhibition [4] 3.44% | Potency [5] > 46 µM | Potency [6] > 9.22 µM | Potency [7] | Potency [8]

C[N+](C)(C)CC(=O)N/N=C\c1ccncc1
inactive: Potency [1] > 11.4 µM | activity change, negative = inhibition [2] -2.8% | activity change, negative = inhibition [3] 3.32% | activity, negative = inhibition [4] 8.79% | Potency [5] > 46 µM | Potency [6] > 9.22 µM | Potency [7] | Potency [8]

C[C@H](CC(=O)O)C(C(=O)O)C(=O)O
inactive: Potency [1] > 11.4 µM | activity change, negative = inhibition [2] -3.69% | activity change, negative = inhibition [3] -5.24% | activity, negative = inhibition [4] -3.1% | Potency [5] > 46 µM | Potency [6] > 9.22 µM | Potency [7] | Potency [8]

COc1cccc(CSCC(=O)O)c1
inactive: Potency [1] > 11.4 µM | activity change, negative = inhibition [2] -5.92% | activity change, negative = inhibition [3] 6.63% | activity, negative = inhibition [4] 6.95% | Potency [5] > 46 µM | Potency [6] > 9.22 µM | Potency [7] | Potency [8]

Cc1ccn2c(CCc3nnc4cc(C)ccn34)nnc2c1
inactive: Potency [1] > 11.4 µM | activity change, negative = inhibition [2] 2.24% | activity change, negative = inhibition [3] 11% | activity, negative = inhibition [4] -6.72% | Potency [5] > 46 µM | Potency [6] > 9.22 µM | Potency [7] | Potency [8]
